Here are results for 16 molecules from PubChem BioAssay (NCI).

Structures are written as SMILES. The panel holds about 83,000 compounds, 20% with a hit somewhere; the sample as a whole holds those more often.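 Interpretation: 100, growth as untreated; towards 0, rising growth inhibition; 0, no net growth; 0 to -100, cell death. Compounds scoring below 10 were considered active.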 A number with no mark means an inactive call. Calls of active or inactive are those of the source.

Test systems include DU-145 prostate; K-562 leukemia; MALME-3M melanoma; MDA-MB-231 breast; SF-268 CNS; SF-295 CNS; SF-539 CNS; UACC-257 melanoma.
What all share (experiment): NCI-60 one-dose screen, 48 h (100 = growth as untreated, 0 = no growth, -100 = all killed)
Holding throughout (conditions): 10 µM unless noted

Consider `CC1=NC2=NC(=O)/C(=C3/N=C(C)C=C(c4ccccc4)N3N)NN2C(c2ccccc2)=C1`, for which the growth in the assay on DU-145 prostate was 105%; with K-562 leukemia it was 101%; in the assay with MALME-3M melanoma, 44.3%; in the assay with MDA-MB-231 breast it was 72.2%; in the assay on SF-268 CNS, 103%; in the assay with SF-295 CNS it was 106%. Moreover, the growth was 100% in the assay with SF-539 CNS and 109% with UACC-257 melanoma.

As for `C=CCn1c(-c2nc3ccc(C(=C(C#N)C#N)c4ccccc4)cc3[nH]2)cc2cc(Br)ccc21`, the growth was 72.4% with DU-145 prostate; 23.7% in the assay on K-562 leukemia; 84.1% in the assay with MALME-3M melanoma; 58.3% with MDA-MB-231 breast; 62.9% in the assay on SF-268 CNS; 43.1% in the assay with SF-295 CNS. The values for the growth in the assay on SF-539 CNS and in the assay with UACC-257 melanoma were 65.3% and 70.9%, respectively.

In the case of `CCn1c2ccccc2c2cc(-n3nncc3-c3ccccc3)ccc21`, the growth with DU-145 prostate is 13.3%; in the assay with K-562 leukemia, 10.3%; in the assay with MALME-3M melanoma it was 56.3%; in the assay on MDA-MB-231 breast, 27.2%; in the assay on SF-268 CNS, 35.2%; with SF-295 CNS, 15.7%. Also, the growth with SF-539 CNS was -17.7% (active); in the assay with UACC-257 melanoma, 85.4%.

For `ClC(Cl)c1nc(-c2ccco2)n2nc(-c3ccccc3)cc2n1`, the growth was -24.8% (active) with DU-145 prostate; 50.6% in the assay on K-562 leukemia; 107% with MALME-3M melanoma; -11.1% (active) with MDA-MB-231 breast; 24.3% in the assay on SF-268 CNS; -15.4% (active) in the assay with SF-295 CNS. The results for the growth in the assay on SF-539 CNS and in the assay on UACC-257 melanoma were -7.97% (active) and 54%, respectively.

On to `NC(N)=Nc1ccc(Oc2cccc(NC(N)=Nc3ccc(Cl)c(C(F)(F)F)c3)c2)cc1`, for which the growth in the assay with DU-145 prostate was 75.2%; in the assay with K-562 leukemia, 31.7%; in the assay on MALME-3M melanoma, 61.8%; with MDA-MB-231 breast, 61.3%; with SF-268 CNS, 21.9%; with SF-295 CNS, 58.3%. Also, the growth was 49.3% in the assay with SF-539 CNS and 57% in the assay with UACC-257 melanoma.

With `COc1cc2c(cc1OC)C(Sc1ccc(F)cc1)c1c(nc(N)c(C#N)c1N)O2` (stereo not drawn), the growth in the assay with DU-145 prostate was -93.3% (active); in the assay with K-562 leukemia it was 8.27% (active); in the assay with MALME-3M melanoma, -75.1% (active); in the assay with MDA-MB-231 breast it was -79% (active); with SF-268 CNS, -38.3% (active); in the assay on SF-295 CNS, -74.8% (active). Moreover, the growth was -90.6% (active) in the assay with SF-539 CNS and -25% (active) with UACC-257 melanoma.

Consider `O=C(NCCn1ccnc1)c1ccc(-c2nc3ccc4[nH]ncc4c3c3c2CCCC3)cc1`, for which the growth in the assay on DU-145 prostate is 62.7%; in the assay with K-562 leukemia it was 24.1%; in the assay with MALME-3M melanoma it was 41.9%; in the assay on MDA-MB-231 breast, 66.1%; in the assay with SF-268 CNS, 48%; in the assay with SF-295 CNS, 77.1%. Also, the growth is 50.9% with SF-539 CNS and 92.9% with UACC-257 melanoma.

For `CCOc1ccccc1NC1=C(Cl)C(=O)c2nc(C)ccc2C1=O`, the growth with DU-145 prostate is -85% (active); in the assay on K-562 leukemia it was 1.26% (active); in the assay on MALME-3M melanoma, -71.4% (active); in the assay with MDA-MB-231 breast, -63.6% (active); in the assay on SF-268 CNS it was 32.8%; in the assay on SF-295 CNS it was 90.7%. Moreover, the growth was -37.3% (active) in the assay on SF-539 CNS and -88.3% (active) in the assay with UACC-257 melanoma.

For the molecule `O=C(NNc1nc2cc(F)ccc2n2c(CN3CC4CNCC4C3)ccc12)c1cnccn1` (stereo not drawn), the growth in the assay on DU-145 prostate is 27.5%; with K-562 leukemia, 15.6%; in the assay with MALME-3M melanoma it was 18.9%; with MDA-MB-231 breast it was 39.5%; in the assay with SF-268 CNS, 22.3%; in the assay on SF-295 CNS it was 2.89% (active). For the same molecule, the growth is 15.1% in the assay with SF-539 CNS and 13.7% in the assay with UACC-257 melanoma.

In the case of `Cc1ccc2c(c1)Oc1nc(N)c(C#N)c(N)c1C2Sc1ccc(F)cc1` (stereo not drawn), the growth in the assay with DU-145 prostate is -98.9% (active); with K-562 leukemia, -13.6% (active); with MALME-3M melanoma, -91.9% (active); in the assay with MDA-MB-231 breast, -92.5% (active); in the assay with SF-268 CNS, -81.6% (active); in the assay on SF-295 CNS, -96.9% (active). Besides, the values for the growth in the assay with SF-539 CNS and in the assay on UACC-257 melanoma were -99% (active) and -94.4% (active), respectively.

Consider `COc1ccc(NC(=O)Nc2ccc3c(ccn3C(=O)c3cccc(F)c3)c2)cc1`, for which the growth is 84.5% in the assay on DU-145 prostate; 86.1% in the assay on K-562 leukemia; 34.2% in the assay with MALME-3M melanoma; 78.6% in the assay on MDA-MB-231 breast; 85.3% in the assay with SF-268 CNS; 90.4% in the assay with SF-295 CNS. Moreover, the growth was 52% with SF-539 CNS and 84.2% with UACC-257 melanoma.

Turning to `Nc1ncc(-c2ccc3ncnc(N4CCc5cc(F)c(F)cc54)c3c2)cn1`, the growth was 26% with DU-145 prostate; 48.7% in the assay with K-562 leukemia; 17.4% with MALME-3M melanoma; 26.9% with MDA-MB-231 breast; 29.5% in the assay on SF-268 CNS; 20.7% in the assay on SF-295 CNS. Also, the growth with SF-539 CNS was 18.9%; with UACC-257 melanoma, 45%.

Take `CCn1c(SCC(=O)Nc2cccc(C(=O)/C=C/c3cc(OC)c(OC)c(OC)c3)c2)nc2ccccc2c1=O`: the growth with DU-145 prostate is 13.9%; in the assay on K-562 leukemia, 13.4%; in the assay with MALME-3M melanoma, 61.8%; in the assay on MDA-MB-231 breast, 23.4%; in the assay with SF-268 CNS, 37.7%; with SF-295 CNS, 75%. Further, the growth in the assay with SF-539 CNS is 24%; in the assay on UACC-257 melanoma, 67.7%.

`COc1ccc(COc2ccc(/C=C3\C(=O)Nc4ccccc43)cc2OC)cc1`: the growth in the assay on DU-145 prostate is 109%; in the assay with K-562 leukemia it was 101%; in the assay on MALME-3M melanoma, 99.7%; in the assay with MDA-MB-231 breast, 99.9%; with SF-268 CNS, 103%; in the assay on SF-295 CNS, 103%. Further, the growth is 95.9% in the assay on SF-539 CNS and 116% in the assay on UACC-257 melanoma.

Consider `COc1cc(C2N=C(NNc3ccccc3)NC(C)=C2C(C)=O)ccc1O` (stereo not drawn), for which the growth in the assay on DU-145 prostate was 108%; with K-562 leukemia, 66.8%; in the assay on MALME-3M melanoma, 106%; with MDA-MB-231 breast, 76.8%; in the assay on SF-268 CNS, 86.3%; in the assay on SF-295 CNS, 101%. In addition, the growth is 98.7% in the assay with SF-539 CNS and 110% with UACC-257 melanoma.

As for `CCOC(=O)c1c(NC(=O)c2ccccc2C(F)(F)F)sc2c1CCC(=O)C2`, the growth was 95.3% in the assay on DU-145 prostate; 12.8% in the assay on K-562 leukemia; 73% in the assay on MALME-3M melanoma; 15.2% in the assay on MDA-MB-231 breast; 22.9% with SF-268 CNS; 41.6% in the assay with SF-295 CNS. In addition, the values for the growth with SF-539 CNS and with UACC-257 melanoma were -6.66% (active) and 98.9%, respectively.
